Several values for one entry are separate records, joined by “and”; a condition that tells them apart may be missing. Equal entries are not always repeated. Records with an inconclusive call do not appear. Some structures have more than one record in an assay (separate samples or runs), and their calls can disagree. Activity calls are given as the source filed them. How the source made its calls, unless noted: active means hit-call score of the fitted dose curve at least 0.9, where 1 is the maximum; inactive means score below 0.9.
Experiments:
[1] = tested on: DIO2 (gene 1734); assay: CCTE_GLTED_hDIO2: CCTE's human Deiodinase 2 (DIO2) Inhibition Assay, Great Lakes Toxicology and Ecology Division (GLTED) Lab (AID 2284050; active means hit-call score of the fitted dose curve at least 0.9, where 1 is the maximum)
Method in brief: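 Inhibition is judged by reduced iodide release: uninhibited human DIO2 frees iodide from substrate over 3 h, measured afterward by Sandell-Kolthoff colorimetry. Iodinated chemicals or nitrite, iron and thiocyanate may interfere.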

[2] = tested on: DIO3 (gene 1735); assay: CCTE_GLTED_hDIO3: CCTE's human Deiodinase 3 (DIO3) Inhibition Assay, Great Lakes Toxicology and Ecology Division (GLTED) Lab (AID 2284055; active means hit-call score of the fitted dose curve at least 0.9, where 1 is the maximum;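 on AC50: potency is for inhibition seen as loss of released iodide signal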)
Method in brief: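 Human type 3 deiodinase, expressed via adenovirus system, was exposed to test chemicals for 3 hours in a cell-free format. Released iodide was then determined spectrophotometrically by Sandell-Kolthoff; plates ran in triplicate.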

[3] = CCTE_Shafer_MEA_acute_LDH: CCTE's Lactate Dehydrogenase Assay for Cytotoxicity in the Neural Acute Assay, Shafer Lab (AID 2284086; active means hit-call score of the fitted dose curve at least 0.9, where 1 is the maximum;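 further: active means LDH release rises above DMSO vehicle level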)
Method in brief: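 Medium collected from MEA wells of primary rat cortical cultures (DIV 13 or 15) immediately after 40 min chemical exposure is assayed spectrophotometrically for lactate dehydrogenase activity. Endpoint fitted in positive direction versus DMSO.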

[4] = CCTE_Shafer_MEA_dev_per_burst_interspike_interval: CCTE's Neural Network Formation Assay for Burst Interspike Interval, Shafer Lab (AID 2284044);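 further: mean spike spacing inside bursts as AUC over recordings on days 5 7 9 12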;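 on AC50: potency for a decrease of within-burst interspike interval below DMSO level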
Method in brief: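 Neurons from rat cortex plated onto PEI-coated MEA wells with laminin […] at 1.5 x 10^5 cells/well, then treated from day 0. Media and compound fully replaced on DIV 5 and 9. Extracellular spontaneous firing recorded four times; interspike interval per burst summarised as AUC.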

[5] = CCTE_Shafer_MEA_dev_burst_duration_mean: CCTE's Neural Network Formation Assay for Mean Burst Duration, Shafer Lab (AID 2284045);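 on AC50: curve fitted for loss meaning shorter burst duration than DMSO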
Method in brief: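 Network-formation assay in primary rat cortical neurons; treatment spans twelve days of development. Mean burst duration per well is integrated by trapezoidal AUC and fitted in the loss-of-signal direction against DMSO baseline.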

[6] = CCTE_Shafer_MEA_dev_interburst_interval_mean: CCTE's Neural Network Formation Assay for Mean Interburst Interval, Shafer Lab (AID 2284046);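 further: well-mean interburst interval of bursting electrodes as AUC over four recording days; curve fitted for decrease in interburst interval relative to DMSO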
Method in brief: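 Recordings on days 5, 7, 9 and 12 give well-mean interburst interval across actively bursting electrodes, summarized as area under the curve. Cultures: rat cortical neurons, continuous exposure from day 0, compound renewed at feeds; decrease analyzed versus DMSO.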

[7] = CCTE_Shafer_MEA_dev_inter_network_spike_interval_mean: CCTE's Neural Network Formation Assay for Mean Inter-network Spike Interval, Shafer Lab (AID 2284047);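 on AC50: potency for a decrease in mean inter-network spike interval below DMSO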
Method in brief: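 Primary rat cortical neurons on 16-electrode MEA wells, exposed from plating day 0 through DIV 12, compound renewed at DIV 5 and 9 media changes. Mean interval between network-spike peaks recorded DIV 5, 7, 9, 12; collapsed as trapezoidal AUC, fitted downward versus DMSO.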

[8] = CCTE_Shafer_MEA_dev_network_spike_number: CCTE's Neural Network Formation Assay for Number of Network Spikes, Shafer Lab (AID 2284048);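 further: synchronized bursts across electrodes counted on days 5 7 9 12 and integrated as AUC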;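 on AC50: fit as a loss of signal meaning fewer network spikes than DMSO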
Method in brief: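 Extracellular recordings from 16-electrode wells track network formation in rat cortical cultures under continuous treatment from plating. The endpoint is network spike number, expressed as AUC across DIV 5–12 relative to DMSO vehicle.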

[9] = CCTE_Shafer_MEA_dev_network_spike_peak: CCTE's Neural Network Formation Assay for Mean Number of Electrodes in Network Spike, Shafer Lab (AID 2284049);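 on AC50: fitted for loss of signal meaning fewer electrodes in network spikes than DMSO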
Method in brief: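 Continuous 12-day exposure of rat cortical cultures, starting at plating, on MEA plates. Endpoint: electrodes participating in network-spike peaks, AUC across DIV 5–12, DMSO as negative control.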

[10] = CCTE_Shafer_MEA_dev_spike_duration_mean: CCTE's Neural Network Formation Assay for Mean Spike Duration, Shafer Lab (AID 2284051);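 further: mean network spike duration pooled as area under curve over DIV 5 to 12 recordings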;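 on AC50: potency for a decrease in mean network spike duration versus DMSO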
Method in brief: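 Primary rat cortical neurons on 16-electrode MEA wells (PEI-coated, laminin in plating drop), exposed from plating through DIV 12 with compound renewed at DIV 5 and 9. Mean network-spike duration recorded DIV 5, 7, 9, 12; trapezoidal AUC across days, DMSO baseline.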

[11] = CCTE_Shafer_MEA_dev_network_spike_duration_std: CCTE's Neural Network Formation Assay for Standard Deviation of Network Spike Duration, Shafer Lab (AID 2284052);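 further: area under curve of spike duration SD across recording days 5 to 12; hits are decreases in network spike duration SD versus DMSO vehicle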
Method in brief: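 Primary rat cortical neurons on PEI-coated 16-electrode MEA wells, exposed from plating day 0 through day 12 with compound renewed at DIV 5 and 9. Network spike duration SD recorded on days 5, 7, 9, 12, collapsed as trapezoidal AUC; loss-of-signal fit versus DMSO.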

[12] = CCTE_Shafer_MEA_dev_per_network_spike_spike_number_mean: CCTE's Neural Network Formation Assay for Mean Number of Spikes in a Network Spike, Shafer Lab (AID 2284053)
Method in brief: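 Primary rat cortical neurons on 48-well, 16-electrode MEA plates were exposed from plating to DIV 12, with dosing renewed on DIV 5 and 9. Spikes per network spike (0.05 s peak window) were recorded on DIV 5, 7, 9 and 12 and collapsed as trapezoidal AUC versus DMSO.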

[13] = CCTE_Shafer_MEA_dev_per_network_spike_spike_percent: CCTE's Neural Network Formation Assay for Percent of Spikes in a Network Spike, Shafer Lab (AID 2284054)
Method in brief: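 Developing networks of rat cortical neurons are dosed at day 0 and recorded extracellularly four times up to day 12. The endpoint is the area under the curve of percent spikes in network spikes, fitted in the negative direction relative to DMSO.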

[14] = UKN5_HCS_SBAD2_cell_viability: Viability Assessment in the University of Konstanz (UKN) Leist Lab Neurite Outgrowth Assay in human iPSC-derived immature Dorsal Root Ganglia Neurons (UKN5) (AID 2284056)
Method in brief: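 iPSC-derived immature peripheral neurons (SBAD2) seeded on Matrigel with CHIR99021, SU5402 and DAPT, dosed 1 h later for 24 h. Viability from Hoechst H-33342 and calcein-AM live staining, high-content imaging; bidirectional fit versus DMSO.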

[15] = CCTE_Shafer_MEA_dev_LDH: CCTE's Lactate Dehydrogenase Assay for Cytotoxicity in the Neural Network Formation Assay, Shafer Lab (AID 2284068; active means hit-call score of the fitted dose curve at least 0.9, where 1 is the maximum;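 further: exposure for twelve days from plating with re-dosing on DIV 5 and 9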)
Method in brief: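 Primary rat cortical neurons were plated on PEI/laminin MEA plates and exposed from day 0 for twelve days, with compound renewed at DIV 5 and 9. Cytotoxicity was determined by spectrophotometric LDH assay relative to DMSO.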

[16] = CCTE_Shafer_MEA_acute_AB: CCTE's Alamar Blue Assay for Cytotoxicity in the Neural Acute Assay, Shafer Lab (AID 2284069; active means hit-call score of the fitted dose curve at least 0.9, where 1 is the maximum;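 further: active compounds lower the viability signal compared with DMSO wells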)
Method in brief: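 Primary rat cortical neurons on MEA plates, exposed acutely after baseline recording on day 13 or 15 post-plating. Viability by CellTiter Blue resazurin reduction (1:6 reagent dilution), fluorescence 544/590 nm; loss of signal versus DMSO.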

[17] = UKN5_HCS_SBAD2_neurite_outgrowth: University of Konstanz (UKN) Leist Lab Neurite Outgrowth Assay in human iPSC-derived immature Dorsal Root Ganglia Neurons (UKN5) (AID 2284070); details: actives raise or lower the signal
Method in brief: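 Thaw, seed on Matrigel (100.000 cells/cm2), dose 1 h later; at 23 h live-stain with H-33342 and calcein-AM for 60 min; image at 24 h. Neurite area fitted bidirectionally vs DMSO.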

[18] = CCTE_Shafer_MEA_dev_AB: CCTE's Alamar Blue Assay for Cytotoxicity in the Neural Network Formation Assay, Shafer Lab (AID 2284083; active means hit-call score of the fitted dose curve at least 0.9, where 1 is the maximum;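 further: twelve days of exposure from plating with re-dosing on DIV 5 and 9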)
Method in brief: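 Primary rat cortical neurons on PEI-coated 48-well MEA plates, 1.5 x 10^5 cells/well in laminin drop; compound exposure from day 0 of plating for twelve days, renewed at medium changes on DIV 5 and 9. Viability read as resazurin reduction by fluorescence, relative to DMSO.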

[19] = CCTE_Shafer_MEA_dev_mutual_information_norm: CCTE's Neural Network Formation Assay for Mutual Information Normalization, Shafer Lab (AID 2284091);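 on AC50: mutual information between electrodes summarised as area under curve across four recording days; potency is for a decrease in mutual information relative to DMSO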
Method in brief: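 Exposure of primary rat cortical neurons began at plating and ran to DIV 12, with full media and treatment renewal after DIV 5 and 9 recordings. Mutual information AUC (DIV 5–12) was analysed for loss versus DMSO.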

[20] = CCTE_Shafer_MEA_dev_correlation_coefficient_mean: CCTE's Neural Network Formation Assay for Mean Correlation Coefficient, Shafer Lab (AID 2284093);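 on AC50: well mean pairwise spike train correlation integrated as AUC over recording days 5 to 12; potency fitted for loss of correlation relative to DMSO vehicle wells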
Method in brief: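 Spontaneous activity recorded on days 5, 7, 9 and 12 post-plating; pairwise spike correlations are averaged across active electrodes and collapsed to an area-under-curve. Rat cortical cultures are dosed from plating through 12 days, with compound renewed at media changes.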

Measured: AC50

C=C1CC[C@H](O)C/C1=C/C=C1\CCC[C@]2(C)[C@@H]([C@H](C)/C=C/[C@H](C)C(C)C)CC[C@@H]12
active: [1] 19.8 µM | [2] 2.3 µM

O=C(Nc1ccc2c(O)c(N=Nc3ccc(N=Nc4ccc(S(=O)(=O)O)cc4)cc3)c(S(=O)(=O)O)cc2c1)c1ccccc1
inactive: [3]

O=CCc1ccccc1
active: [2] 74.8 µM
inactive: [1]

CC1(C)CCC[C@]2(C)[C@H]3CCO[C@]3(C)CC[C@@H]12
inactive: [3]

Oc1c(Cl)cc(Cl)c(Cl)c1Cc1c(O)c(Cl)cc(Cl)c1Cl
inactive: [7] | [16] | [3]
active: [4] 2.04 µM and 2.61 µM | [5] 1.19 µM and 2.59 µM | [6] 2.62 µM and 2.86 µM | [7] 0.0601 µM | [8] 830 nM and 526 nM | [9] 1.19 µM and 1.83 µM | [10] 1.66 µM and 1.35 µM | [11] 972 nM and 727 nM | [12] 809 nM and 929 nM | [13] 1.03 µM and 842 nM | [14] 73.5 µM | [15] 1.26 µM and 1.25 µM | [17] 78 µM | [18] 8.76 µM and 3.54 µM | [19] 578 nM and 302 nM | [20] 765 nM and 832 nM

CCCCC(CC)COC(=O)c1ccc(O)cc1 (centres undefined)
active: [1] 82.5 µM | [2] 79.1 µM

CN(C)CCOC(C)(c1ccccc1)c1ccccn1 (centres undefined)
not listed: [1] | [2] | [3] | [14] | [16] | [17]
inactive: all other assays above

CN(C)C(=S)SC(=S)N(C)C
inactive: [3]

CC(C)CCCCCCCCCCCCCCC(=O)O
active: [1] 100 µM | [2] 19.4 µM

CCCCCCCCC=CCCCCCCCC1=NCCN1CCO
active: [1] 60.9 µM | [2] 3.92 µM

Cc1cc(S(=O)(=O)O)ccc1N=Nc1c(O)ccc2ccccc12
inactive: [1] | [2]

Oc1ccc2cc(SSc3ccc4cc(O)ccc4c3)ccc2c1
active: [1] 22.2 µM | [2] 3.47 µM

FC(F)(F)COCC(F)(F)F
not listed: [1] | [2] | [3] | [14] | [15] | [16] | [17] | [18]
inactive: all other assays above

CCCCCCCCCCCCCCN(CCO)CCO
active: [1] 39.9 µM | [2] 7.58 µM

CCCCCCCCCCCCN1CCCCCC1=O
active: [1] 116 µM | [2] 89.2 µM

COCCOCCOCCO
not listed: [1] | [2] | [3] | [14] | [16] | [17]
inactive: all other assays above

CS(=O)(=O)OCCCCOS(C)(=O)=O
not listed: [1] | [2] | [3] | [14] | [15] | [16] | [17]
inactive: all other assays above

C=CC(C)(O)CCC=C(C)C (centres undefined)
inactive: [3]

CCOc1ccc(N=Nc2ccc(C=Cc3ccc(N=Nc4ccc(OCC)cc4)cc3S(=O)(=O)O)c(S(=O)(=O)O)c2)cc1
active: [1] 43.9 µM | [2] 35.6 µM

CCCCCCC(CO)CCCC (centres undefined)
inactive: [3]

COc1ccc(N=Nc2cc(C)c(N=Nc3ccc(S(=O)(=O)O)cc3)cc2OC)cc1
active: [1] 100 µM | [2] 100 µM

COCCc1ccc(OCC(O)CNC(C)C)cc1 (centres undefined)
not listed: [1] | [2] | [14] | [16] | [17]
inactive: all other assays above

CCOC(=O)[C@@H](C)Oc1ccc(Oc2nc3ccc(Cl)cc3o2)cc1
active: [1] 23.5 µM | [2] 7.15 µM

CCCCCCCCCCCCCC(=O)OCC(O)CO (centres undefined)
active: [1] 100 µM | [2] 47.9 µM

C=C(C)C(=O)OCCOC1CC2CC1C1C=CCC21 (centres undefined)
active: [1] 13 µM | [2] 6.43 µM

CCc1cc(Cc2cc(CC)cc(C(C)(C)C)c2O)c(O)c(C(C)(C)C)c1
active: [1] 83.3 µM | [2] 10.7 µM

CCCCCC(C=O)=Cc1ccccc1
active: [1] 62.6 µM | [2] 16.4 µM

Source: PubChem BioAssay (EPA / NIEHS)
